Results taken from PubChem BioAssay AID2018 (Sanford-Burnham Center for Chemical Genomics, 2009).
Among all 1,200 compounds or so, about 600 (50%) were called active. The set was probably picked from earlier hits. Some of the results follow. Entries with a potency or affinity are not part of this list. Values without a mark were called inactive. Rule as the data show it: active = inhibition above about 42%; inactive = the rest.

Target: SUMO-conjugating enzyme UBC9 (Homo sapiens) (UniProt P63279)
Assay: blockers of UBC9-mediated SUMO conjugation – biochemical, AlphaScreen, SUMOylation inhibitor project, confirmation (AID 2018)
Settings: AlphaScreen in vitro SUMOylation assay; at 35 µM; active compounds read high

Chain of SUMO-conjugating enzyme UBC9 (Homo sapiens) (P63279 whole entry, looked up): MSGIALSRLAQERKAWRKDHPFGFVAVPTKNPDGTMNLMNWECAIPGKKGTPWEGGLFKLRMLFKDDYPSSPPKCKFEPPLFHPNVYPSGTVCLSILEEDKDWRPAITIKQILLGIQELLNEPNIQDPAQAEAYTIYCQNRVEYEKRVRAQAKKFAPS

SMILES | inhibition
CC(=O)c1ccc2c(c1)C1C(Cl)C(Sc3ccccc3[N+](=O)[O-])CC1C(c1ccccc1[N+](=O)[O-])N2 (centres undefined) | 38.6%
CN1CCc2nc3sc(C#N)c(N)c3c(-c3cccs3)c2C1 | 29.8%
COc1ccc(Cn2c(N)c(C(=O)NCc3ccco3)c3nc4ccccc4nc32)cc1 | -14.9%
CCN(CC)c1ccc([N+](=O)[O-])c2cccnc12 | 33.7%
COc1cc(Cn2c(N)c(C(=O)NCc3ccco3)c3nc4ccccc4nc32)cc(OC)c1OC | 50.8% (active)
COCCCn1c(N)c(C(=O)NCCC(C)C)c2nc3ccccc3nc21 | -40.9%
CCC(C)NC(=O)c1c(N)n(Cc2ccc3c(c2)OCO3)c2nc3ccccc3nc12 (centres undefined) | 11%
CN1CCC2(CC1)C(C#N)=C(N)NC(S)=C2C#N | 38.8%
COCCCn1c(N)c(C(=O)NCc2ccco2)c2nc3ccccc3nc21 | -8.5%
CCCCn1c(N)c(C(=O)OCC2CCCO2)c2nc3ccccc3nc21 (centres undefined) | 25.4%
Cc1[nH]n(-c2ccccc2)c(=O)c1C(c1ccc([N+](=O)[O-])cc1)c1c(C)[nH]n(-c2ccccc2)c1=O | 102% (active)
COCCNC(=O)c1c(N)n(CCC(C)C)c2nc3ccccc3nc12 | -54.5%
COCCCn1c(N)c(C(=O)OCCOC)c2nc3ccccc3nc21 | 10.5%
CCCCn1c(NC(=O)c2ccco2)c(C(=O)OCC)c2nc3ccccc3nc21 | 62.6% (active)
COCCNC(=O)c1c(NC(=O)c2ccco2)n(Cc2ccccc2)c2nc3ccccc3nc12 | -28.4%
COc1ccc(Cc2nccc3cc(OC)c(OC)cc23)cc1OC | 37.6%
CC(C)OCCCNC(=O)c1c(N)n(CC2CCCO2)c2nc3ccccc3nc12 (centres undefined) | -76.6%
CCCCNC(=O)c1c(N)n(CCCOC)c2nc3ccccc3nc12 | 102% (active)
CCCCn1c(NS(=O)(=O)c2ccccc2)c(C(=O)OCC)c2nc3ccccc3nc21 | 101% (active)
CCC(C)NC(=O)c1c(N)n(CC2CCCO2)c2nc3ccccc3nc12 (centres undefined) | 101% (active)
c1ccc2c(NC3=NCCS3)cccc2c1 | 19.6%
CC(=O)c1ccc2c(c1)C1C(Cl)C(Sc3ccccc3[N+](=O)[O-])CC1C(C(=O)O)N2 (centres undefined) | 102% (active)
Cn1c(O)c(/C=C2\N=c3ccccc3=C2CCNC(=S)NC2CC2)c(=O)n(C)c1=O | 58.6% (active)
COCCCn1c(N)c(C(=O)Nc2ccccc2)c2nc3ccccc3nc21 | -4.1%
CCCCn1c(N)c(C(=O)NCc2cccs2)c2nc3ccccc3nc21 | 51.4% (active)

SMILES | inhibition
Nc1c(C(=O)NCCCc2ccccc2)c2nc3ccccc3nc2n1Cc1cccs1 | -10.2%
CC(C)CNC(=O)c1c(N)n(Cc2ccc3c(c2)OCO3)c2nc3ccccc3nc12 | -19.8%
O=C(O)CC1OCC=C2CN3CCC45C6=CC(=O)C(=O)C([N+](=O)[O-])=C6NC4C1C2CC35 (centres undefined) | 102% (active)
CC(C)CCNC(=O)c1c(N)n(Cc2ccc3c(c2)OCO3)c2nc3ccccc3nc12 | 18.5%
CCOC(=O)c1c(NC(=O)c2c(N)n(CCCOC)c3nc4ccccc4nc23)sc2c1CCCC2 | 41.9%
CCCNC(=O)c1c(N)n(CC2CCCO2)c2nc3ccccc3nc12 (centres undefined) | -23.2%
CN1C[C@H](CO)C=C2c3cccc4[nH]cc(c34)C[C@H]21 | 10.8%
CCCNC(=O)c1c(N)n(Cc2ccc3c(c2)OCO3)c2nc3ccccc3nc12 | 13.5%
CN1CCN(c2ccc(S(C)(=O)=O)cc2[N+](=O)[O-])CC1 | -12.2%
O=C(O)CCn1cc(C=C2C(=O)NC(=O)NC2=O)c(-c2ccc(Br)cc2)n1 | 1%
CC(C)CCn1c(N)c(C(=O)NCc2cccs2)c2nc3ccccc3nc21 | 4.2%
CCCCn1c(NS(=O)(=O)c2ccc(C)cc2)c(C(=O)OCC)c2nc3ccccc3nc21 | 28.2%
O=C(c1cccn2c(=O)c3ccc(Cl)cc3nc12)N1CCC2(CC1)OCCO2 | 20.5%
CCC(C)NC(=O)c1c(N)n(CCCOC)c2nc3ccccc3nc12 (centres undefined) | 74% (active)
COc1ccc(OC)c(N2C(=O)NC(=O)/C(=C/c3ccc([N+](=O)[O-])s3)C2=O)c1 | 86.3% (active)
Cc1c(CC(=O)N2C[C@H]3C[C@@H](C2)c2cccc(=O)n2C3)c(=O)oc2c(C)c(O)ccc12 | 54.2% (active)
CN1CCN(c2ccc3nccnc3c2)CC1 | 6.7%
Cc1cc(/C=C2\C(=O)NC(=O)N(Cc3ccccc3)C2=O)c(C)n1-c1ccc(Cl)c(C(=O)O)c1 | 102% (active)
Cc1ccsc1C(=O)C1CCCN(Cc2ccc(-n3cccn3)cc2)C1 (centres undefined) | -14.4%
CCOCCCn1c(N)c(C(=O)Nc2sc3c(c2C(=O)OC)CCCC3)c2nc3ccccc3nc21 | 47% (active)
CCCCCn1c(N)c(C(=O)NCc2cccs2)c2nc3ccccc3nc21 | 9.5%
CC(C)CCNC(=O)c1c(N)n(CC2CCCO2)c2nc3ccccc3nc12 (centres undefined) | -37.9%
CC(C)[C@H]1C(=O)N2CCC[C@H]2[C@]2(O)O[C@](NC(=O)[C@@H]3C=C4c5cccc6[nH]cc(c56)C[C@H]4N(C)C3)(C(C)C)C(=O)N12 | 54.8% (active)
Nc1c(C(=O)NC2CCCC2)c2nc3ccccc3nc2n1CC1CCCO1 (centres undefined) | 100% (active)
